Compound activity from PubChem BioAssay.
Most compounds without a hit are left out; they make up all but 4.6% or so of the library.
VACV Venus inh: vaccinia inhibition (Venus reporter) | Vaccinia virus Venus reporter expression, fluorescence | Potency, µM (series often up to 36.5 µM), most hits filed as inhibitors | 0.46% of 330,000 active | AID 720580; calls by dose curve; tested in A549 cells; note: nearly all actives have a fitted effect of over 30% in size
Lassa entry inh: inhibitors of Lassa virus binding or cell entry; Lassa virus pseudotype entry inhibition, cell reporter; Potency, µM (doses to about 37.9 µM), most hits filed as inhibitors; 1.2% of 300,000 active; calls by dose curve; tested in HEK293 cells; note: nearly all actives have a fitted effect of over 50% in size
Vaccinia mCherry: vaccinia inhibition (mCherry reporter) | 0.63% of 310,000 active | Potency, µM (series often up to 36.5 µM), actives largely listed as inhibitors | Vaccinia virus mCherry reporter infection, fluorescence | AID 720579; calls by dose curve; tested in A549 cells; note: nearly all actives have a fitted effect of over 35% in size
HCV inhibitor: blocks hepatitis C virus; Potency, µM (titrated, usually from 41.8 µM), usual class: inhibitors; 3.4% of 340,000 active; Huh7.5.1 HCVcc-Cre infection, luciferase reporter, 44 h; AID 651820; active = well fitted inhibition curve with a large enough effect; inconclusive = small, poorly fitted or top-dose-only effect, or another doubt; inactive = no such curve, though single readings can be large or run the other way
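Infectious HCV cell culture screen: compound-treated cells (1,000/well, pre-plated 4 h) are infected with HCVcc-Cre at roughly 0.5 moi and grown 44 h. Infection is quantified by luciferase signal after 15 min substrate incubation at room temperature.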
MARV entry inh: Marburg virus entry inhibition | AID 540276 | Marburg virus pseudotyped entry inhibition, cell reporter | Potency, µM (series often up to 37.8 µM), most hits filed as inhibitors | 1.8% of 300,000 active; calls by dose curve; tested in HEK293 cells
A number is an active result; . = inactive; ? = inconclusive; / = no result shown; ! = not confirmed by another sample; [ ] = dose if it differs, or a comment.

SMILES	VACV Venus inh	Lassa entry inh	Vaccinia mCherry	HCV inhibitor	MARV entry inh
CC(=O)Nc1ccc(S(=O)(=O)N(C2=NCC(C)S2)c2ccccc2)cc1 (configuration not stated)	.	?	/	?	16µM
Cc1ccc(C)c(Cn2c3ccccc3c3cnn(CC(=O)NC(C)c4ccccc4)c(=O)c32)c1 (configuration not stated)	.	.	.	/	.
CC[C@@H]1C=C(C(=O)O)[C@H](c2ccc3c(c2)OCO3)N1S(=O)(=O)c1ccc(C)cc1	.	/	?	32µM	/
O=C(NCC(c1ccco1)N1CCCC1)c1ccc(Cl)c(S(=O)(=O)N2CCc3ccccc32)c1 (configuration not stated)	?	?	?	4.5µM	11µM
CCCC(=O)Nc1nnc(SCc2cc(=O)c3cc(C)ccc3[nH]2)s1	.	.	.	/	/
CCCCCCN1C[C@H](n2cc(COC(=O)c3ccccc3)nn2)[C@@H](O)C[C@@H]1c1ccc(Cl)cc1	10µM	/	?	/	/
Cc1nn(-c2ccccc2)c(N2CCCC2)c1/C=N/NC(=O)c1cc(-c2ccccc2)nc2ccccc12	.	.	.	?	?
O=C(c1cnn(-c2nccc(-c3ccccc3F)n2)c1C1CC1)N1CCCCC1c1cccnc1 (configuration not stated)	.	/	?	/	/
Cc1ccc(-c2cc3c(N=O)c4ccccc4c-3n[nH]2)cc1	.	.	.	.	.
CC(=O)c1ccc(NC(=O)c2nc(-c3ccc(Cl)cc3)n3c2CCCCC3)cc1	.	.	.	/	/
CCOC(=O)c1c(C)[nH]c(C(=O)OCc2c(C)noc2C)c1C	?	.	/	11µM	?
CC(C)(C)C(=O)N1CCc2cc(-c3csc(N)n3)ccc21	.	2µM	?	.	?
CCc1sc(C(=O)Nc2nc(-c3ccccn3)cs2)cc1C	.	?	?	17.8µM	?
COc1ccc(NC(=O)CSc2nc3ccccc3n2CC(=O)N(C)C2CCCCC2)cc1	.	.	.	/	/
CCCCCC(=O)O[C@]1(C(C)=O)CC[C@H]2[C@@H]3CCC4=CC(=O)CC[C@]4(C)[C@H]3CC[C@@]21C	.	.	?	?	10µM
CN(c1ccccc1)c1nc(N2CCCC2)nc(-n2ccnc2)n1	?	?	.	?	.
COc1ccc(-c2nnc(SCC(=O)Nc3ccc(Cl)cc3)s2)cc1	.	.	.	/	/
CCN1C(=NCc2ccco2)N[C@@H](c2ccccc2)[C@H](C(=O)OC)[C@H]1C	/	/	/	/	.
Cc1cc(N2CCN(S(=O)(=O)c3ccc(Cl)cc3)CC2)c2ccccc2n1	?	16.4µM	?	11.2µM	?
CCC1C(=O)NCCN1Cc1ccc2c(c1)CN(Cc1cc(OC)ccc1OC)CCO2 (configuration not stated)	.	/	.	/	/
Cn1c(N)c(C(=O)CSc2nc3ccccc3c(=O)n2CCCN2CCOCC2)c(=O)n(C)c1=O	/	/	/	.	/
COc1cc(S(=O)(=O)N2CCOCC2)ccc1NC(=O)COC(=O)CC12CC3CC(CC(C3)C1)C2	/	16.4µM	/	?	.
CC1CCn2c(nc3cc(C(=O)NCCc4ccccc4)ccc32)C1 (configuration not stated)	.[7.34 µM]	.	.[7.34 µM]	/	/
CC(C)C(=O)Nc1nc2cc3c(cc2s1)OCCO3	.	4.47µM	.	?	?
CCc1ccc(N(C(=O)c2snc(C(N)=O)c2N)C(C(=O)NC2CCCC2)c2ccco2)cc1 (configuration not stated)	.	?	.	?	7.9µM
SMILES	VACV Venus inh	Lassa entry inh	Vaccinia mCherry	HCV inhibitor	MARV entry inh
CCn1c2ccc(F)cc2c2nnc(SCCN3CCCCC3)nc21	.	.	.	14µM	?
Cc1ccc(-n2nc3c(=O)n(C(C)C(=O)NCc4ccc(Cl)cc4)nc(C)c3c2C)cc1 (configuration not stated)	/	/	/	22µM	/
CCOC(=O)C1=C(C)NC(C)=C(C(=O)OCC)C1C(=O)OCC(=O)N1c2ccccc2CC1C (configuration not stated)	.	?	.	?	13µM!
Cc1c(-c2ccc(Cl)cc2)c(=O)oc2c(CN3CCN(CCO)CC3)c(O)ccc12	.	.	.	/	/
CCN(CCNC(=O)CS(=O)(=O)Cc1nc(-c2cccc(OC)c2)oc1C)c1ccccc1	/	.	/	22.4µM	.
COc1ccc2c(c1)C(=O)[C@@H](O)[C@H](c1ccc(OC)c(Br)c1)O2	?	?	4µM	.[8.37 µM]	.
COc1ccc(OC)c(CCNC(=O)Cn2nc(C)c3c(C)n(-c4ccc(C)cc4)nc3c2=O)c1	?	?	.	1.1µM	?
NC(=O)CC(NC(=O)c1ccccc1)c1ccc(NCc2ccccc2)c([N+](=O)[O-])c1 (configuration not stated)	.	/	.	10µM	/
COc1cc(NC(=O)CCNS(=O)(=O)c2ccc3c(c2)CCN3C(=O)C2CC2)cc(OC)c1	.	?	.	/	/
Nn1c(C2COc3ccccc3O2)n[nH]c1=S (configuration not stated)	/	/	/	.	/
Cc1ccc(C2=CN(Cc3ccccc3)CCC2=O)cc1	.	/	.	?	/
CCOc1c2ccc(C(=O)NCCCCc3ccccc3)cc2nn1CC	.	/	.	3.5µM	/
COc1ccc(CN2CCOc3ccc(CN4CCC(O)(c5cccnc5)CC4)cc3C2)c(C)c1C	.	/	.	/	/
CCOc1ccccc1NC(=O)Nc1cccc(C(C)=O)c1	/	.	/	7.1µM	.
CN1CCN(c2ccc(Nc3ccnc4cc(Cl)ccc34)cc2)CC1	?	2.5µM	?	?	?
CC(=O)c1ccc(N2CCN(S(=O)(=O)c3ccc4[nH]c5c(c4c3)CCCC5)CC2)cc1	.	?	.	/	/
Cc1nn(Cc2ccccc2Cl)c2sc(C(=O)Nc3ccccc3N3CCOCC3)cc12	/	.	/	13µM	.
CCOC(=O)c1c(C)[nH]c(C(=O)COC(=O)c2c(CC)noc2C)c1C	.	?	.	14µM	.
OC[C@@H](O)C(O)[C@H](O)CO	.	/	.	/	/
COc1cc([C@H]2C(C(=O)c3cccs3)=C(O)C(=O)N2c2cc(C)on2)ccc1O	/	/	/	/	.
CCn1c(=O)c(=O)[nH]c2cc(C(=O)NC3CC3)ccc21	.	.	.	?	.
COc1ccc(OC)c(C(=O)/C=C/c2ccccc2C(F)(F)F)c1	/	?	/	10µM	?
O=c1c(O)cc(C2Oc3cc(O)cc(O)c3CC2O)cc2c(C3Oc4cc(O)cc(O)c4CC3O)cc(O)c(O)c12 (configuration not stated)	.	/	.	/	/
COCOCCn1cc(CN2CCS(=O)(=O)N(Cc3ccc(-c4ccc(Cl)c(Cl)c4)cc3)C(C)C2=O)nn1 (configuration not stated)	13µM	.	?	/	/
CCC(=O)N1CCc2cc(S(=O)(=O)CCC(=O)N3CCN(c4ccc(Cl)cc4)CC3)ccc21	.[7.34 µM]	.	.[7.34 µM]	10µM	?
SMILES	VACV Venus inh	Lassa entry inh	Vaccinia mCherry	HCV inhibitor	MARV entry inh
CCOC(=O)c1sc(NC(=O)c2nc(SCC)ncc2Cl)c(C(=O)OCC)c1C	.	.	.	/	.
O=C(N(CC1CCCCC1)C1=NCCCC1)C12CC3CC(CC(C3)C1)C2	/	/	/	/	.
CCc1ccc(NC(=O)C2CCCN(S(=O)(=O)c3ccc4c(c3)oc(=O)n4C)C2)cc1 (configuration not stated)	.	.	.	/	.
C=CCN1c2ccccc2[C@]23C[C@@H](C(=O)OC)N(C(=O)CC(C)C)C2=NC(C(=O)OC)=C(C(=O)OC)[C@H]13	.	/	.	7.9µM	?
Nc1ccc2c(c1)OC1(CCCC1)O2	.	16µM	.	?	?
CC(C)CC(=O)Nc1ccc(Nc2ccccc2)cc1	.	3.5µM	.	2.8µM	?
Cn1c(=NC(=O)c2ccco2)sc2ccccc21	.	/	.	?	?
